BRCA1 expr up = qHTS Assay to Identify Small Molecule Activators of BRCA1 Expression. MCF7-BRCA1-FFLuc reporter, luminescence, 48 h; response scale: scaled: vehicle 0%, 10 µM genistein 100%. Potency, µM (doses to about 46.1 µM), usual class: activators. hit rate 1.1% among 380,000; note: nearly all actives have a fitted effect of over 80% in size
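Compounds are tested at multiple concentrations on MCF7 BRCA1-luciferase reporter cells seeded at 2000 per well; after 48 h, a single luminescence end-point is taken and curves fitted to the normalized data.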
Apoferritin bind = qHTS Assay for Identification of Novel General Anesthetics; apoferritin/1-aminoanthracene competitive binding, fluorescence; Ferritin light chain (Equus caballus), P02791; AID 485281, 2010; hit rate 0.074% among 350,000; Potency, µM (doses to about 77.5 µM), actives largely listed as inhibitors; note: nearly all actives have a fitted effect of over 20% in size
Target sequence (P02791 2-175 limits assumed): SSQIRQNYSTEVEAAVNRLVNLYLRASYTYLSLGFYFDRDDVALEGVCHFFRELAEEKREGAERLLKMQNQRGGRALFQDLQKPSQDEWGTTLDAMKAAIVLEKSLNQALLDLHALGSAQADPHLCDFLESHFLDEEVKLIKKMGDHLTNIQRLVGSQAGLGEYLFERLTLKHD
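Apoferritin-based anesthetic binding model; compound displacement of fluorescent 1-AMA measured as endpoint fluorescence after 10 minutes at room temperature, scaled to free-ligand and complex controls.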
GoLoco inh red = qHTS Assay for Inhibitors of RGS12 GoLoco Motif Activity (Red Fluorophore). Potency, µM (doses to about 61.6 µM), actives largely listed as inhibitors. Guanine nucleotide-binding protein G(i) subunit alpha-1 (Homo sapiens), P63096. hit rate 0.44% among 230,000. Gai1:RGS12 GoLoco peptide FP, rhodamine, 10 min. AID 880, 2007; active = well fitted inhibition curve with a large enough effect, not every such curve was filed as active; inactive = no such curve, though single readings can be large or run the other way; note: nearly all actives have a fitted effect of over 30% in size
ERG Ets-DNA blk = qHTS for Small Molecule Inhibitors of the ERG Ets/DNA interaction; Transcriptional regulator ERG (Homo sapiens), P11308; fluorescence polarization, His-ERG Ets domain / labelled DNA; Potency, µM (series often up to 76.9 µM), most hits filed as inhibitors; hit rate 0.028% among 370,000; active = well fitted inhibition curve with a large enough effect in the polarisation, with a control signal flat; inconclusive = small, poorly fitted or top-dose-only effect, or effect the other way, or a change in a side signal; inactive = no such curve, though single readings can be large or run the other way; the % refers to the polarisation;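 note: polarization taken with two DNA probes labelled with fluorescein and Texas red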
Target sequence (P11308 whole entry, looked up, the tested form may be a part): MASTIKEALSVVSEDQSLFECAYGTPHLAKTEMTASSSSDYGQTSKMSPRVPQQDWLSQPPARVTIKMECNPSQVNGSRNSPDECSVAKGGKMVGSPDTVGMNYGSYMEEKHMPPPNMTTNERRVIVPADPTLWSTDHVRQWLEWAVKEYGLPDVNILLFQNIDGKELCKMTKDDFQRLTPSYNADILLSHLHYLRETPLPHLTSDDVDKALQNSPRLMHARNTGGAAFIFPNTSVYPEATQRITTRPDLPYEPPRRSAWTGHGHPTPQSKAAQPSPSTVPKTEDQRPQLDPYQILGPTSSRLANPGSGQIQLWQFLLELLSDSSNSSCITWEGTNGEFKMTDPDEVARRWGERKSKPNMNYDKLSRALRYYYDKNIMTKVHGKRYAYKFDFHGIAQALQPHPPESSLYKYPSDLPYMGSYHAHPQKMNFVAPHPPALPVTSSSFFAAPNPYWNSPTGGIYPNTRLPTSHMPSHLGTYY
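His-tagged ERG Ets domain (1 uM in the protein solution; 300mM KCl, 50mM Tris-HCl, 1mM EDTA, 1mM DTT, pH 7.5) received compound, then a probe mix of 5 nM fluorescein-DNA and 100nM Texas-615-DNA. Fluorescence polarization was read for both dyes.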
Hits are given with their value; . = inactive; ? = inconclusive; / = not tested or not shown. Shown are actives, neighbours in structure and some others; about 1.2% of the full set was active somewhere. Unless noted, calls come from the whole dose curve; as a rule, active = well fitted curve in the direction sought with a large enough effect; inconclusive = small, poorly fitted or top-dose-only effect, or another doubt; inactive = no such curve, though single readings can be large; an effect the other way counts as inactive or inconclusive.

SMILES	BRCA1 expr up	Apoferritin bind	GoLoco inh red	ERG Ets-DNA blk
CCCN1CNc2c(c(=O)[nH]c(=S)n2CCc2ccc(OC)cc2)C1	.	/	/	/
O=C(NCCC1CCCC1)c1cccs1	11.2µM	?	/	.
O=C(NCc1ccc(F)cc1)c1cccs1	.	?	/	.
CC(=O)c1ccc2c(c1)Cc1cc(C(C)=O)ccc1-2	2µM	.	/	.
COc1ccc(Cc2nc(-c3ccccc3)no2)cc1	11µM	.	.	.
Nn1c(SCC(=O)Nc2ccc3c(c2)OCO3)nnc1C1CCCCC1	.	5.01µM	.	.
CCOc1cc(/C=N/NC(=O)Nc2ccccc2)ccc1O	11.2µM	.	.	.
Cc1cc(C)c(N(Cc2ccccc2)S(=O)(=O)c2ccc(OCCNC(=O)c3cc4ccccc4o3)cc2)c(C(=O)NO)c1	/	.	/	/
CC(C)C1Cc2[nH]c(=O)c(C(=O)O)cc2CO1 (stereo not given)	8.9µM	.	.	.
CN(C)c1ccc(/C=C/c2ccnc3ccc(Cl)cc23)cc1	.	/	/	/
CNC(=O)c1ccccc1	/	/	.	/
CC[N+](CC)(CC)c1ccc(/C=C/c2ccc3ccccc3n2)cc1	.	/	/	/
O=C(COC(=O)c1c[nH]c2ccccc12)NC1CCCC1	.	/	/	.
CN(C)/[N+]([O-])=N\Oc1cc(OC(=O)c2ccc(N)cc2)c([N+](=O)[O-])cc1[N+](=O)[O-]	.	/	/	/
O=C(NCCCCCCNC(=O)c1cccs1)c1cccs1	.	.	.	.
Nc1ccc2nc(-c3ccccc3)[nH]c2c1	.	.	.	.
COc1ccc(C(=O)N2c3ccccc3C(=O)OC2c2ccc3c(c2)OCO3)cc1 (stereo not given)	11µM	.	.	.
COc1cccc(NC(=O)c2ccccc2F)c1	7.94µM	/	/	.
CC1CCC(NC(=O)N(CCCl)N=O)CC1 (stereo not given)	5µM	.	.	.
Cc1cccc(OCC2=NS(=O)(=O)c3ccccc3N2)c1	11.2µM	.	.	.
O=C(NCC1CC1)c1cccs1	.	/	/	/
CCOC(=O)c1nnn2c1nc(N1CCOCC1)c1ccccc12	.	.	.	.
Cc1cc(F)c(Nc2ncnc3cc(OCc4ccccc4)ccc23)cc1O	/	.	.	/
Cc1cc(/C=C2\C(=O)NN(c3ccccc3)C2=O)c(C)n1-c1ccccc1O	10µM	.	.	.
CCOc1ccc(C(=O)Cc2cc(OC)c(OC)cc2[N+](=O)[O-])cc1	.	.	.	/
SMILES	BRCA1 expr up	Apoferritin bind	GoLoco inh red	ERG Ets-DNA blk
O=C(Nc1cc(F)ccc1F)c1cnn2c1NC(=C1CC1)C=C2C(F)F	.	/	/	/
C/C(=N/NC(=O)c1ccccn1)c1c[nH]c2ccccc12	7.1µM	.	.	.
O=C(Cn1nnc(-c2ccc(F)cc2)n1)N1CCCCC1	.	.	.	.
CC1=NC(=O)C(N=Nc2cccc(C(=O)O)c2)N1c1ccccc1 (stereo not given)	?	.	20µM	.
Clc1ccc(-c2ccc(CNCC3CCCO3)o2)cc1 (stereo not given)	10µM	.	.	.
CC1Oc2ccccc2N(CC(=O)c2ccccc2)C1=O (stereo not given)	.	?	.	.
CC(NC(=O)c1cnn2c1NC(=C1CC1)C=C2C(F)F)c1ccncc1 (stereo not given)	.	/	/	/
Cc1csc(=N)n1-c1ccc(Cl)cc1	?	11.2µM	.	/
C/C(=N\NC(=O)c1ccc(O)cc1)c1cccc(NC(=O)c2ccc(Cl)cc2)c1	5.6µM	/	/	.
CC1CCC/C(=C\Nc2ccc(O)cc2)C1=O (stereo not given)	?	?	28µM	.
Clc1ccc(OCc2cn3ccccc3n2)c2ncccc12	3.16µM	.	.	.
COc1ccc(C(=O)O/N=C(\N)c2ccc(Cl)cc2)cc1	2.5µM	.	/	.
O=C(N/N=C/C=C\c1ccco1)c1cccs1	7.08µM	.	.	.
N#CCC(=O)N/N=C\c1ccc(OC/C=C/c2ccccc2)cc1	5.01µM	?	/	.
COc1ccc(/C=C2\OC(=O)c3c(OC)cccc32)cc1OC	10µM	.	.	.
Cc1cc(/C(N)=N/OC(=O)c2ccc(Cl)cc2)no1	7.9µM	.	.	.
COc1ccc(C(=O)Cn2cnc3ccccc3c2=O)cc1	?	.	/	.
Clc1cc(Cl)c2nc(N3CCOCC3)sc2c1	11.2µM	.	.	.
O=C(Nc1ccccc1)Nc1ccc(Nc2ccccc2)cc1	3.98µM	/	/	.
Cc1cc(NC(=O)c2ccc3[nH]c(C)c(C)c3c2)ccn1	.	.	/	.
CCC(=O)N(CC)c1nc(-c2ccc(OC)cc2)cs1	11µM	.	.	.
COc1cccc(-n2c(CCn3nc(C)c([N+](=O)[O-])c3C)n[nH]c2=S)c1	.	.	.	.
COc1ccc2c(c1OC)C(=O)OC2c1ccc(O)cc1 (stereo not given)	.	/	/	/
Cc1c(-c2ccccc2)[nH]n2c(=O)c3c(nc12)CCCC3	3.16µM	.	.	.
c1ccc2sc(N3CCOCC3)nc2c1	8.91µM	.	.	.
SMILES	BRCA1 expr up	Apoferritin bind	GoLoco inh red	ERG Ets-DNA blk
COc1ccc2c(c1)O/C(=C\c1ccccc1C)C2=O	12.6µM	.	/	.
CCOc1ccc(-c2nnc(-c3cccs3)o2)cc1	.	.	.	.
COc1ccc(C(=O)C2C(=O)C(=O)N(Cc3ccco3)C2c2cccs2)cc1 (stereo not given)	.	/	/	/
COc1cc(-c2coc3cc(O[C@H]4OC(CO)C(O)C(O)C4O)c(OC)c(O)c3c2=O)cc(O)c1OC (stereo not given in full)	/	.	.	/
O=C(NC1CCCCC1)C(=O)c1c[nH]c2ccccc12	13µM	.	/	.
Cc1ccc2nc(NC(=O)COC(=O)c3ccncc3)sc2c1	8.9µM	.	.	.
O=C(Cc1c[nH]c2ccccc12)N1CCc2ccccc21	11.2µM	?	.	.
O=C(Nc1ccc(NC(=O)c2sc3ccccc3c2Cl)cc1Cl)c1ccco1	7.94µM	.	.	.
Nc1cccc[n+]1C(c1ccnc2ccccc12)[n+]1ccccc1N	.	/	/	/
O=C(N/N=C/c1ccco1)Nc1ccccc1	6.31µM	.	/	.
O=C(Nc1ccc(Nc2ccccc2)cc1)c1ccccc1F	1.12µM	?	/	.
COC(=O)/C=C/c1cc(O)ccc1O	/	.	2.82µM	/
O=C(Cc1cccs1)NCCc1ccc(F)cc1	.	.	/	.
CN(C(=O)c1cc(-c2ccccc2)on1)C1CCCCC1	1.6µM	.	/	.
Cc1ccsc1C=Nc1ccc(O)cc1	.	?	.	.
CC(C)c1ccc(CNc2ncccn2)cc1	11.2µM	.	/	.
CCc1ccc(CNc2ccc3c(c2)ncn3CC)cc1	6.31µM	.	/	.
O=c1c(-c2ccc(O)cc2)coc2cc(OC3OC(CO)C(O)C(O)C3O)ccc12 (stereo not given)	6.3µM	.	.	.
COC(=O)c1ccc(Cc2ccc(C(=O)OC)o2)o1	.	.	.	/
COc1cc2c(NC3CCN(C)CC3)nc(N3CCCN(C)CC3)nc2cc1O	.	/	/	/
CCN(Cc1ccccc1)C(=O)CCc1nnc(CCCc2ccccc2)o1	11µM	.	.	.
Cc1ccc(/C(N)=N/OC(=O)c2ccc3c(c2)OCO3)cc1	?	.	.	.
